This is a sample that favours compounds with a hit; in the whole collection about 4% have one here.
Gli-Sufu block – Gli-Sufu pathway antagonism | Sufu-KO-LIGHT fibroblasts, Gli luciferase reporter luminescence | inhibition, % at 5 µM | 340,000 tested, 0.74% active;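 active = inhibition above about 55%, limit read from the data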
697 NFkB inh – inhibitors of the PMA/ionomycin-induced NF-kB reporter in 697 B cells; 697 B-cell NF-kB luciferase reporter, 16 h; inhibition, % at 4 µM; 330,000 tested, 0.33% active; AID 435022; in the data active = inhibition above about 35%
Beta cell apopt – blocks beta cell apoptosis; INS-1E cytokine-induced death, ATP luminescence, 48 h; percent of positive-control rescue, neutral wells zero; protection from apoptosis, % (test concentration not listed); 300,000 tested, 0.8% active;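 active = Every replicate reaches about 75%, or at least half do and their mean reaches it too, limit read from the data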;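 note: higher means more ATP so stronger rescue from cytokine killing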
Mdm2-MdmX inh – inhibitors of human Mdm2/MdmX interaction. SaOS-2 split-luciferase Mdm2/MdmX complementation, luminescence. inhibition, % at 8 µM. O15151+Q00987. 330,000 tested, 3% active;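 active = inhibition of at least 50% at 8 µM in the primary screen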
Target sequence (O15151 whole entry, looked up): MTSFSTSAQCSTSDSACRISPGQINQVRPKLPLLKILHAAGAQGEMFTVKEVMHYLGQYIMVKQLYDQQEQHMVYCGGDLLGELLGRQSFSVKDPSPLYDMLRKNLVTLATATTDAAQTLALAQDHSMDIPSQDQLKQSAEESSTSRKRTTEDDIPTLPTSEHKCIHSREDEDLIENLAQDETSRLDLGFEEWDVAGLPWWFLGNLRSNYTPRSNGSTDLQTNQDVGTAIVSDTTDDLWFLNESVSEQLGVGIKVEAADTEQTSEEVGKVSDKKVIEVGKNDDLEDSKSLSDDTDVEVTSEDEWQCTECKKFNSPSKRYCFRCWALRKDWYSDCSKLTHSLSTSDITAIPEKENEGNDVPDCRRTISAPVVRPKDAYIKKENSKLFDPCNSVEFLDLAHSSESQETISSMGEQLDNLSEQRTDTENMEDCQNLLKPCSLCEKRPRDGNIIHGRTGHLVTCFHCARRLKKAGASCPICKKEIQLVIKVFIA
Target sequence (Q00987 whole entry, looked up): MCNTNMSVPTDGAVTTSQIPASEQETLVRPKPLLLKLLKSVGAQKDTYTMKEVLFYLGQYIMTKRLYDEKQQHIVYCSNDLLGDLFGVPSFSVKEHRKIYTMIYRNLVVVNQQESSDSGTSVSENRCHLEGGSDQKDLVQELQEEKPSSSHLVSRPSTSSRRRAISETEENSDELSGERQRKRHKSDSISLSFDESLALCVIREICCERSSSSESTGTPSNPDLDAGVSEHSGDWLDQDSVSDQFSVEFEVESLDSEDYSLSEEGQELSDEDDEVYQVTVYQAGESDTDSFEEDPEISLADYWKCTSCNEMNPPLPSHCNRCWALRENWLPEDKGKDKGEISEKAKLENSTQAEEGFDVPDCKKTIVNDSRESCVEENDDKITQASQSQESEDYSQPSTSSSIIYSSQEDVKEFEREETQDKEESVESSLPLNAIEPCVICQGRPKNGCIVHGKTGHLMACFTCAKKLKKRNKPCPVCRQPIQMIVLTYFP
Jurkat NFkB inh – lowers PMA/ionomycin-induced NF-kB signal in Jurkat cells. AID 435003. 330,000 tested, 0.53% active. PMA/ionomycin-induced NF-kB luciferase reporter, luminescence. inhibition, % at 4 µM; in the data active = inhibition above about 50%
Jurkat NFkB conf – lowers PMA/ionomycin-induced NF-kB signal in Jurkat cells; inhibition, % at 4 µM; Jurkat NF-kB luciferase, 16 h; 2,700 tested, 27% active; shares compounds with Jurkat NFkB inh;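 active = inhibition reaching about 45% at 4 µM in either replicate, limit read from the data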
697 NFkB conf – lowers PMA/ionomycin-induced NF-kB signal in 697 B cells | shares compounds with 697 NFkB inh | 697 B-cell NF-kB luciferase, 16 h | inhibition, % at 4 µM | 2,000 tested, 35% active | AID 449746; in the data active = inhibition mostly above about 28%, no sharp cut-off; inactive = mostly below about 22%
Mdm2 MdmX conf – confirmation of human Mdm2/MdmX interaction inhibitors; shares compounds with Mdm2-MdmX inh; inhibition, % at 8 µM; Mdm2-MdmX binding, luminescent assay; 10,000 tested, 55% active; in the data active = inhibition above about 40%
FLuc counter – inhibits full-length luciferase, flagging false Mdm2/MdmX hits. shares compounds with Mdm2-MdmX inh. inhibition, % at 8 µM. SaOS-2 full-length luciferase counterscreen, luminescence. 6,200 tested, 77% active;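 active = mean inhibition at 8 µM reaching about 37%, which flags the compound as non-specific, limit read from the data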;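 note: p53-null SaOS-2 cells with luciferase driven by a doxycycline-inducible promoter; compound on cells about two nights before reading with doxycycline added after day one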
Gli antag conf – Gli-SUFU antagonism confirmation, single concentration | shares compounds with Gli-Sufu block | Sufu-KO-LIGHT cells, Gli luciferase reporter, luminescence | inhibition, % at 5 µM | 2,500 tested, 40% active | AID 602428;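 active = mean inhibition at 5 µM reaching about 45%, limit read from the data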
Gli cytotox – cytotoxic in Gli-SUFU antagonist counter-screen; shares compounds with Gli-Sufu block; Sufu-KO-LIGHT cells cytotoxicity, ATP luminescence; cytotoxicity, % at 5 µM; 2,500 tested, 32% active; AID 651994;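 active = mean cytotoxicity at 5 µM above about 25%, limit read from the data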;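 note: cells exposed to compound overnight for roughly 16 to 18 hours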
Wnt3a counter – Wnt3a reporter inhibition counter-screen | Wnt-LIGHT cells, Wnt3a-driven luciferase reporter, luminescence | 2,500 tested, 20% active | inhibition, % at 6.25 µM | AID 651995 | shares compounds with Gli-Sufu block;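 active = mean inhibition above about 25%, limit read from the data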
Of the large screens only hits and unclear results are named; the others gave an inactive call (follow-up assays come after a bar, where shown).

COC(=O)C1C(=O)c2c([nH]c(C(=O)OC3CCCCC3)c2C)CC1C (configuration not stated)	none | Jurkat NFkB conf inactive
O=C(O)c1ccccc1OCCOCCOc1ccccc1C(=O)O	none
Cc1c(C(=O)N/N=C/c2ccc(Cl)cc2)[nH]c2ccc(Cl)cc12	Mdm2-MdmX inh 63, Jurkat NFkB inh 52 | Jurkat NFkB conf 51 | Mdm2 MdmX conf 62 | FLuc counter 91 | Gli antag conf 55 | Gli cytotox 58 | Wnt3a counter inactive
CNC(=S)/N=C/NOCc1ccc(Cl)cc1Cl	none (no result: Beta cell apopt) | Gli antag conf inactive | Gli cytotox inactive | Wnt3a counter inactive
CC(=O)c1c(C)[nH]c(C(=O)OCC(=O)Nc2ccc(C)cc2[N+](=O)[O-])c1C	Gli-Sufu block 77.3, 697 NFkB inh 48.5, Beta cell apopt 123.0, Mdm2-MdmX inh 51.2, Jurkat NFkB inh 61.7 | Jurkat NFkB conf 68.8 | 697 NFkB conf inactive | Mdm2 MdmX conf inactive | FLuc counter 58.0 | Gli antag conf 80.0 | Gli cytotox 26.5 | Wnt3a counter 27.6
CCOc1ccc(N(CC(=O)Nc2ccccc2OCC)S(=O)(=O)c2c(C)noc2C)cc1	Mdm2-MdmX inh 65.3, Jurkat NFkB inh 57.3 | Jurkat NFkB conf 61.6 | Mdm2 MdmX conf 61.8 | FLuc counter 89.8 | Gli antag conf 63.5 | Gli cytotox 51.8 | Wnt3a counter 47.2
N=c1c2c(-c3ccccc3)c(-c3ccccc3)n(Cc3ccccc3)c2ncn1CCCn1ccnc1	697 NFkB inh 37.4, Mdm2-MdmX inh 100.3, Jurkat NFkB inh 57.7 | Jurkat NFkB conf inactive | 697 NFkB conf 24.1 | Mdm2 MdmX conf 90.0 | FLuc counter inactive
Fc1cccc(F)c1CSc1nc2ccccc2[nH]1	none | Jurkat NFkB conf inactive
C#CC[N+](C)(C)CCCCCCCCCCCC	Gli-Sufu block 84.3, Beta cell apopt 101.4, Mdm2-MdmX inh 84.3, Jurkat NFkB inh 70.5 | Jurkat NFkB conf 51.9 | Mdm2 MdmX conf 80.4 | FLuc counter 36.6 | Gli antag conf 80.6 | Gli cytotox 28.1 | Wnt3a counter inactive
CCC1CCCCN1C(=O)c1cc(COc2ccc3ncccc3c2)on1 (configuration not stated)	Gli-Sufu block 72.0, Beta cell apopt 112.9, Jurkat NFkB inh 57.8 | Jurkat NFkB conf 60.0 | Gli antag conf 71.9 | Gli cytotox 34.9 | Wnt3a counter inactive
CCOC(=O)c1cc([N+](=O)[O-])sc1NC(=O)c1ccc(S(=O)(=O)N2CC3(C)CC2CC(C)(C)C3)cc1 (configuration not stated)	Gli-Sufu block 71.0, Mdm2-MdmX inh 95.1, Jurkat NFkB inh 57.1 | Jurkat NFkB conf inactive | Mdm2 MdmX conf 51.1 | FLuc counter 57.2 | Gli antag conf 82.0 | Gli cytotox 26.8 | Wnt3a counter 50.3
CCn1c2ccccc2c2cc(NC(=O)c3cc(OC)c(OC)c(OC)c3)ccc21	Gli-Sufu block 70.7, Mdm2-MdmX inh 68.6, Jurkat NFkB inh 57.5 (no result: Beta cell apopt) | Jurkat NFkB conf 51.0 | Mdm2 MdmX conf 61.7 | FLuc counter 119.2 | Gli antag conf 59.8 | Gli cytotox 64.1 | Wnt3a counter inactive
Cc1ccc(C(=O)Nc2ccc(Cl)cc2C)c(Cl)c1	none (no result: Gli-Sufu block) | Jurkat NFkB conf inactive
COc1ccccc1N=C(C)C1=C(O)CC(c2ccccc2)CC1=O (configuration not stated)	Gli-Sufu block 55.7, Mdm2-MdmX inh 61.1, Jurkat NFkB inh 69.0 | Jurkat NFkB conf inactive | Mdm2 MdmX conf 54.5 | FLuc counter 79.2 | Gli antag conf 54.3 | Gli cytotox 62.8 | Wnt3a counter inactive
O=C(c1cc(COc2cccc3cnccc23)on1)N1CCCC(CCCO)C1 (configuration not stated)	Gli-Sufu block 79.7, 697 NFkB inh 56.1, Beta cell apopt 117.0, Jurkat NFkB inh 54.7 | Jurkat NFkB conf 77.2 | 697 NFkB conf 101.5 | Gli antag conf 74.5 | Gli cytotox 28.9 | Wnt3a counter inactive
O=C(Nc1ccc(N2CCN(C(=O)c3cccs3)CC2)cc1)c1ccc([N+](=O)[O-])o1	Mdm2-MdmX inh 72.0, Jurkat NFkB inh 52.3 (no result: Gli-Sufu block) | Jurkat NFkB conf inactive | Mdm2 MdmX conf 80.0 | FLuc counter 38.6
CCn1c2ccccc2c2cc(NC(=O)c3cc(OC)cc(OC)c3)ccc21	Gli-Sufu block 59.1, Jurkat NFkB inh 59.8 | Jurkat NFkB conf inactive | Gli antag conf 62.2 | Gli cytotox 54.7 | Wnt3a counter inactive
O=C(Nc1ccc(-c2nc3ccccc3s2)c(OC(=O)c2ccccc2)c1)c1ccccc1	none | Jurkat NFkB conf inactive
CC(=O)N1CCN(Cc2nc(-c3cccc(Cl)c3)no2)CC1	none
O=C(NCc1nnnn1-c1ccc(Cl)cc1)c1ccc(Br)o1	none
Cc1ccc(OCC(=O)c2cc(C)n(-c3ccccc3)c2C)c([N+](=O)[O-])n1	Gli-Sufu block 70.5, Jurkat NFkB inh 76.0 | Jurkat NFkB conf inactive | Gli antag conf 74.5 | Gli cytotox inactive | Wnt3a counter 86.7
O=C(Nc1ccc2c(c1)CCC2)c1ccc(F)cc1	none | Jurkat NFkB conf inactive
Cc1cc(C)nc(SCC(=O)Nc2ccnc3ccccc23)n1	Gli-Sufu block 64.4, Beta cell apopt 101.6, Jurkat NFkB inh 63.9 | Jurkat NFkB conf 64.7 | Gli antag conf 66.7 | Gli cytotox inactive | Wnt3a counter 41.0
COc1cccc(CN(C)C(=O)CSCC(=O)Nc2cccc(C)c2)c1OC	none
O=C(O)COCC(=O)Nc1ccc(OCCc2ccccc2)cc1	none
COc1ccc(-c2c(C#N)c(N)nc3c2CCc2ccccc2-3)cc1OC	Mdm2-MdmX inh 89.0, Jurkat NFkB inh 66.5 | Jurkat NFkB conf inactive | Mdm2 MdmX conf 85.1 | FLuc counter 50.1 | Gli antag conf 56.3 | Gli cytotox inactive | Wnt3a counter inactive

Screening results deposited in PubChem BioAssay by several laboratories.
